Luc counter: blocks Kinase-Glo luciferase, a counter-screen artifact; Q27757; Kinase-Glo luciferase, ATP luminescence, 8 min; Potency, µM (top dose mostly 38.3 µM), most hits filed as inhibitors; 200,000 tested, 0.28% active; AID 1379; also: nearly all actives have a fitted effect of over 60% in size
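Recombinant Kinase-Glo luciferase, 10 uM ATP (linear range), luciferin; imidazole pH 7.2 / KCl / MgCl2 / Tween / BSA buffer; 8 min RT; luminescence.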
FLuc modulator: firefly luciferase modulation, counter-screen for miR-21 project. P08659. purified FLuc, Km substrates, luminescence inhibition. Potency, µM (top dose mostly 57.5 µM), hits mostly inhibitors. 360,000 tested, 6.9% active; also: nearly all actives have a fitted effect of over 55% in size
Target sequence (P08659 whole entry, looked up): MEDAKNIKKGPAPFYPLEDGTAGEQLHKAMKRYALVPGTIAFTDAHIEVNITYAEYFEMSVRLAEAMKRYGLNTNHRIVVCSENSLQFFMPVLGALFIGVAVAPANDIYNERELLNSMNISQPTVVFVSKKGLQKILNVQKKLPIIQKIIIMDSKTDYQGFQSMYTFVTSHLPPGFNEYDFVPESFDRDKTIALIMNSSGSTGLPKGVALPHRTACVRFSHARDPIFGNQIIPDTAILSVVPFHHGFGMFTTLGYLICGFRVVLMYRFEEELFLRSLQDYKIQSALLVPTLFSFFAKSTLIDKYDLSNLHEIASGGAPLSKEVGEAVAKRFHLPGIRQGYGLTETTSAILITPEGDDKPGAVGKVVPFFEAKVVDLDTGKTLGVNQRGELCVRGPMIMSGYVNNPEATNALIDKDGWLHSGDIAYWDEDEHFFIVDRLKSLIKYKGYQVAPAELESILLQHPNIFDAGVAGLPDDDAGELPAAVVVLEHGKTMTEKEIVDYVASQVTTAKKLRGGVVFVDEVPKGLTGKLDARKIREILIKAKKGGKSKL
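Purified P. pyralis luciferase, 10 nM final, with Km-level 10 uM D-luciferin and 10 uM ATP in 50 mM Tris acetate pH 7.5, 10 mM Mg acetate, 0.01% Tween-20, 0.05% BSA; 6-point qHTS titration about 60 µM downward; luminescence read.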
NPC1 prom act: activators of NPC1 promoter. Huh7 NPC1 promoter luciferase reporter, 24 h. 320,000 tested, 2.4% active. Potency, µM (doses to about 9.22 µM), hits mostly activators; also: nearly all actives have a fitted effect of over 60% in size
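Stable NPC1-promoter luciferase Huh7 line; cpd (DMSO) 24 h, 37 °C, 5% CO2; Amplite luciferase reagent 10 min RT; luminescence readout. qHTS format.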
SMN2 splice up: increases expression of the SMN2 splice variant; Potency, µM (series often up to 46.1 µM), actives largely listed as activators; 210,000 tested, 2.8% active; HEK293 SMN2-luciferase splicing reporter, luminescence, 30-36 h; also: nearly all actives have a fitted effect of over 55% in size
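HEK293 cells carry an SMN2 […]–luciferase reporter in which exon 7 inclusion puts luciferase in frame. Cells were plated 10-12 h before compound addition, then incubated 30-36 h at 37C. ONE-Glo luminescence was read; sodium butyrate at 4.5 mM final served as control.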
Rab9 promoter act: Rab9 promoter activation | 320,000 tested, 2.8% active | Potency, µM (titrated, usually from 9.22 µM), hits mostly activators | AID 485297 | Huh7 Rab9 promoter-luciferase reporter, luminescence, 24 h; also: nearly all actives have a fitted effect of over 60% in size
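Steps: seed 1500 Huh7 Rab9-luc cells per well, rest 2 h at 37 °C; add compound in DMSO; incubate 24 h; add luciferase reagent, 10 min ambient; read luminescence.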
Numbers stand for hits; . = inactive; ? = inconclusive; / = not tested or not shown; [ ] = remark or other dose. Most compounds without a hit are left out; they make up all but 7.3% or so of the library. Calls follow the shape of the dose curve; as a rule, active = well fitted curve in the direction sought with a large enough effect; inconclusive = small, poorly fitted or top-dose-only effect, or another doubt; inactive = no such curve, though single readings can be large; an effect the other way counts as inactive or inconclusive.

SMILES	Luc counter	FLuc modulator	NPC1 prom act	SMN2 splice up	Rab9 promoter act
Cc1ccccc1C1=N/C(=C/c2cccs2)C(=O)O1	.	3.4µM	.	.	.
O=C(/C=C\Nc1ccc2c(c1)OCO2)c1ccccn1	14µM	0.076µM	?	.	?
O=C(Nc1cc2c(cc1Cl)OCCCO2)c1ccc(F)cc1	.	12µM	?	7.94µM	2.82µM
CCOC(=O)c1sc(=NC(=O)c2c(F)cccc2F)n(C)c1C	/	.	.	/	?
CCOC(=O)c1sc(=NC(=O)c2cccc(Br)c2)n(C)c1C	/	.	?	/	4.5µM
CCCC(=O)Nc1ccc2c(c1)Cc1ccccc1-2	/	9.5µM	1.8µM	/	2.5µM
Cc1ccc(C)c(C(=O)O/N=C(\N)c2ccc(Br)cc2)c1	.	15µM	?	?	.
COc1ccc(C(=O)N=c2sccn2C)cc1	.	17µM	?	?	?
CCCC(=O)N1CCN(c2nc3ccc(F)cc3s2)CC1	/	10.7µM	/	/	/
O=C(N/N=C/c1cn(Cc2cccc(F)c2)c2ccccc12)c1cc(O)cc(O)c1	/	16.9µM	.	/	.
Cc1cc(C(=O)OCc2nnc(-c3ccccc3)o2)c(C)n1-c1ccccc1	.	?	.	.	.
COc1ccc(C(=O)N/N=C/c2ccc(OC)c(COc3ccccc3)c2)cc1	/	.	.	/	.
COc1ccc(-c2nsc(NC(=O)c3oc4ccccc4c3C)n2)cc1	/	?	/	.	/
Cc1ccc(CNC(=O)C(C)n2c(=O)cc(C(F)(F)F)c3c(C)nn(C)c32)cc1 (centres undefined)	/	.	/	/	/
Cc1c(/N=C(\[O-])Nc2ccc(Br)cc2)sn[n+]1C	/	1.1µM	0.28µM	/	0.1µM
COc1ccc(N2C(=O)CCC2(C#N)c2ccc(Br)cc2)cc1 (centres undefined)	.	.	.	.	.
O=C(Nc1ccccc1C(F)(F)F)c1cc2ccccc2o1	/	3.4µM	2.5µM	/	2.2µM
COc1cccc(C(=O)NCc2nc(-c3ccccc3)no2)c1OC	/	.	/	.	/
O=C(N/N=C/c1ccccc1[N+](=O)[O-])c1ccc2c(c1)OCCO2	/	0.24µM	0.63µM	/	?
CNc1sc(C(=O)c2ccc(F)cc2)c(N)c1-c1nc2ccccc2s1	.	?	.	.	.
CC[C@H](C)[C@@H](NC(=O)O[C@H]1C(=O)c2ccc(OC)cc2O[C@@H]1c1ccc2c(c1)OCO2)C(=O)OC	.	/	/	.	/
CC(=O)Nc1ccc(Nc2ccccc2)cc1	/	.	.	/	.
Cc1ccc(C(=O)O/N=C(\N)c2cccc([N+](=O)[O-])c2)cc1	.	0.19µM	3.55µM	.	3.55µM
O=c1[nH]c(S)c(/C=C2\C=Nc3ccccc32)s1	/	15.1µM	.	/	.
COc1ccc(-n2c(=O)c3ccc(C(=O)NCc4ccc(C)cc4)cc3n(CC(=O)Nc3ccc(F)cc3)c2=O)cc1	/	.	/	.	/
SMILES	Luc counter	FLuc modulator	NPC1 prom act	SMN2 splice up	Rab9 promoter act
Cc1ccc(NC(=O)c2cc(-c3ccco3)on2)cc1	.	2.13µM	.	.	.
CN(C)S(=O)(=O)N1CCC(Oc2cccc(C(=O)NC3CCCCCC3)c2)CC1	/	.	.	/	.
CCc1ccccc1NC(=O)C1CCN(S(=O)(=O)c2cn(C)cn2)CC1	/	.	/	/	/
Clc1ccc(OCc2cn3ccccc3n2)c2ncccc12	.	12µM	3.5µM	/	2.8µM
Cc1ccc(/C=N/NC(=O)c2ccc3ccccc3c2)s1	/	27µM	.	/	.
CC(=O)N1CCc2cc(Br)cc(S(=O)(=O)NCCc3ccc(Cl)cc3)c21	/	.	/	.	/
CC1=C(C(=O)Nc2ccc(Cl)cc2)C(c2cccs2)n2nc(SCc3cccc(Cl)c3)nc2N1 (centres undefined)	/	.	/	.	/
Cn1ncc(Br)c1C(=O)Nc1c(F)c(F)cc(F)c1F	.	.	.	25µM	.
O=C(O)CCCC(=O)Nc1ccc(OCc2nc3ccccc3s2)cc1	.	17µM	.	.	.
Cc1c(C)c2ccc(OCC(=O)Nc3cccnc3)c(C)c2oc1=O	/	10.7µM	?	/	.
CCc1cccc(N2C(=O)N(Cc3c(F)cccc3Cl)c3ccccc3S2(=O)=O)c1	/	.	/	/	/
CCCSCCCNC(=O)c1ccc(C)c(NC(=O)c2nsc3ccccc23)c1	/	.	/	/	/
Cc1ccc(NC(=O)c2ccco2)c(NC(=O)Cc2cccs2)c1	.	.	.	.	.

From PubChem BioAssay
